According to PubChem BioAssay (NCATS):
Where “and” joins values, the source holds several entries; their conditions need not be identical. Equal entries are not always repeated. Inconclusive results are not listed. A number with no mark means an inactive call. Calls of active or inactive are those of the source. The call rests on the fitted dose curve; in most records, active means well fitted activation curve with a large enough effect; inconclusive means small, poorly fitted or top-dose-only effect; inactive means flat fitted curve, though single readings scatter.

assay: Cellular Toxicity (caspase-3) H-4-II-E (AID 663); conditions: H-4-II-E rat hepatoma, scaled: DMSO 0%, 100 µM tamoxifen 100%; at 92.2 µM (top of the series);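 further: cells exposed to compound for 16 hr before readout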
Summary of the method: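 Apoptosis induction is scored as increased luminescence from caspase 3/7 substrate cleavage in rat hepatoma H-4-II-E cells exposed to compound for 16 hr. Activity is scaled between DMSO and 100 uM tamoxifen.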

Compound | caspase-3 activation
Cc1ncc([N+](=O)[O-])n1CCO | 0.0502%
Cc1noc(NS(=O)(=O)c2ccc(N)cc2)c1C | 0.00688%
CC[C@H](C)C(=O)O[C@H]1C[C@@H](C)C=C2C=C[C@H](C)[C@H](CC[C@@H]3C[C@@H](O)CC(=O)O3)[C@H]21 | 1.47%
CN(C)c1ccc(C(=C2C=CC(=[N+](C)C)C=C2)c2ccc(N(C)C)cc2)cc1 | 85.6% (active)
Cc1ccnc2c1NC(=O)c1cccnc1N2C1CC1 | 0.892%
O=C(N[C@H](CO)[C@H](O)c1ccc([N+](=O)[O-])cc1)C(Cl)Cl | 0.675%
Cc1cc(NS(=O)(=O)c2ccc(N)cc2)no1 | 0.0786%
Cc1nnc(NS(=O)(=O)c2ccc(N)cc2)s1 | -0.129%
NC(N)=NC(N)=NCCc1ccccc1 | 0.291%
O=C(O)c1cc(=O)[nH]c(=O)[nH]1 | 0.389%
CC1=NN(c2ccccc2)C(=O)C1 | -1.22%
C[C@]12C=CC(=O)C=C1CC[C@@H]1[C@@H]2C(=O)C[C@@]2(C)[C@H]1CC[C@]2(O)C(=O)CO | 0.264%
COc1ccc2cc3[n+](cc2c1OC)CCc1cc2c(cc1-3)OCO2 | 0.864%
N=C(N)c1ccc(OCCCCCOc2ccc(C(=N)N)cc2)cc1 | 1.46%
NNC(=O)c1ccncc1 | 0.877%
CC(=O)[C@H]1CC[C@H]2[C@@H]3CCC4=CC(=O)CC[C@]4(C)[C@H]3CC[C@]12C | 12.7% and 23%
CCc1cc(C(N)=S)ccn1 | -1.43%
CC(=O)Oc1ccccc1C(=O)Nc1ncc([N+](=O)[O-])s1 | -3.94%
